# Assay results reported in the supplement of paper PMC12282887.
# ± gives the standard deviation of the averaged measurements.
# Key:
# Test in all cases: promoter activity interaction Z-score (Lux/OD deviation from empty-vector control); higher = stronger promoter induction by the compound
# [1] = system: E. coli BW25113 acrABp lux reporter
# In short: (§1)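 Low-copy luxCDABE promoter reporters were carried by E. coli BW25113, either wild type or lacking one of three genes, grown in 40 µl LB Lennox in 384-well plates at 37°C. Each compound was run at four 1:2 dilutions in biological duplicates, with OD600 and luminescence read every 30 min for 12 h. Integration used 0–8 h for wild type and 1–9 h for deletion strains, and wells under 10% of the median growth value were removed. Luminescence normalised to growth was fitted against a control, and the Z-transformed residual is the score.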
# [2] = system: E. coli BW25113 micFp lux reporter
# In short: as §1
# [3] = system: E. coli BW25113 ompFp lux reporter
# In short: as §1
# [4] = system: E. coli BW25113 robp lux reporter
# In short: as §1
# [5] = system: E. coli BW25113 soxSp lux reporter
# In short: as §1
# [6] = system: E. coli BW25113 tolCp lux reporter
# In short: as §1
# [7] = 14.6 µg/ml, genetic background: wild type
# [8] = 14.6 µg/ml, genetic background: ΔmarA
# [9] = 14.6 µg/ml, genetic background: Δrob
# [10] = 14.6 µg/ml, genetic background: ΔsoxS
# [11] = 29.3 µg/ml, genetic background: wild type
# [12] = 29.3 µg/ml, genetic background: ΔmarA
# [13] = 29.3 µg/ml, genetic background: Δrob
# [14] = 29.3 µg/ml, genetic background: ΔsoxS
# [15] = 58.6 µg/ml, genetic background: wild type
# [16] = 58.6 µg/ml, genetic background: ΔmarA
# [17] = 58.6 µg/ml, genetic background: Δrob
# [18] = 58.6 µg/ml, genetic background: ΔsoxS
# [19] = 117.2 µg/ml, genetic background: wild type
# [20] = 117.2 µg/ml, genetic background: ΔmarA
# [21] = 117.2 µg/ml, genetic background: Δrob
# [22] = 117.2 µg/ml, genetic background: ΔsoxS
structure (smiles),measurement,setting,value
c1ccc2[nH]ccc2c1 [Indole],promoter activity interaction Z-score,[1]; [7],0.275 ± 0.27
same,promoter activity interaction Z-score,[1]; [8],0.599 ± 0.24
same,promoter activity interaction Z-score,[1]; [9],0.275 ± 0.17
same,promoter activity interaction Z-score,[1]; [10],0.000826 ± 0.08
same,promoter activity interaction Z-score,[1]; [11],0.165 ± 0.071
same,promoter activity interaction Z-score,[1]; [12],0.0409 ± 0.28
same,promoter activity interaction Z-score,[1]; [13],0.281 ± 0.18
same,promoter activity interaction Z-score,[1]; [14],0.463 ± 0.32
same,promoter activity interaction Z-score,[1]; [15],-0.112 ± 0.29
same,promoter activity interaction Z-score,[1]; [16],0.00303 ± 0.77
same,promoter activity interaction Z-score,[1]; [17],-0.21 ± 0.23
same,promoter activity interaction Z-score,[1]; [18],-0.312 ± 0.055
same,promoter activity interaction Z-score,[1]; [19],0.167 ± 0.52
same,promoter activity interaction Z-score,[1]; [20],-0.375 ± 0.025
same,promoter activity interaction Z-score,[1]; [21],-0.278 ± 0.012
same,promoter activity interaction Z-score,[1]; [22],0.0661 ± 0.25
same,promoter activity interaction Z-score,[2]; [7],-0.0516 ± 0.12
same,promoter activity interaction Z-score,[2]; [8],0.0327 ± 0.011
same,promoter activity interaction Z-score,[2]; [9],0.00243 ± 0.044
same,promoter activity interaction Z-score,[2]; [10],0.0247 ± 0.094
same,promoter activity interaction Z-score,[2]; [11],-0.0146 ± 0.021
same,promoter activity interaction Z-score,[2]; [12],-0.0163 ± 0.074
same,promoter activity interaction Z-score,[2]; [13],0.00613 ± 0.19
same,promoter activity interaction Z-score,[2]; [14],0.586 ± 0.069
same,promoter activity interaction Z-score,[2]; [15],0.0628 ± 0.13
same,promoter activity interaction Z-score,[2]; [16],-0.00313 ± 0.016
same,promoter activity interaction Z-score,[2]; [17],-0.138 ± 0.18
same,promoter activity interaction Z-score,[2]; [18],0.204 ± 0.28
same,promoter activity interaction Z-score,[2]; [19],0.516 ± 0.39
same,promoter activity interaction Z-score,[2]; [20],-0.0638 ± 0.0022
same,promoter activity interaction Z-score,[2]; [21],0.0554 ± 0.19
same,promoter activity interaction Z-score,[2]; [22],0.622 ± 0.087
same,promoter activity interaction Z-score,[3]; [7],0.322 ± 0.069
same,promoter activity interaction Z-score,[3]; [8],0.511 ± 0.0093
same,promoter activity interaction Z-score,[3]; [9],0.571 ± 0.51
same,promoter activity interaction Z-score,[3]; [10],0.225 ± 0.49
same,promoter activity interaction Z-score,[3]; [11],0.195 ± 0.09
same,promoter activity interaction Z-score,[3]; [12],0.309 ± 0.31
same,promoter activity interaction Z-score,[3]; [13],0.788 ± 0.39
same,promoter activity interaction Z-score,[3]; [14],0.734 ± 0.24
same,promoter activity interaction Z-score,[3]; [15],0.0808 ± 0.21
same,promoter activity interaction Z-score,[3]; [16],-0.0711 ± 0.22
same,promoter activity interaction Z-score,[3]; [17],-0.121 ± 0.61
same,promoter activity interaction Z-score,[3]; [18],-0.221 ± 0.36
same,promoter activity interaction Z-score,[3]; [19],0.63 ± 0.055
same,promoter activity interaction Z-score,[3]; [20],0.332 ± 0.29
same,promoter activity interaction Z-score,[3]; [21],0.341 ± 0.29
same,promoter activity interaction Z-score,[3]; [22],0.406 ± 0.096
same,promoter activity interaction Z-score,[4]; [7],0.568 ± 0.58
same,promoter activity interaction Z-score,[4]; [8],1.11 ± 0.29
same,promoter activity interaction Z-score,[4]; [9],0.842 ± 0.094
same,promoter activity interaction Z-score,[4]; [10],0.694 ± 0.19
same,promoter activity interaction Z-score,[4]; [11],0.773 ± 0.055
same,promoter activity interaction Z-score,[4]; [12],1.1 ± 0.014
same,promoter activity interaction Z-score,[4]; [13],0.598 ± 0.34
same,promoter activity interaction Z-score,[4]; [14],0.773 ± 0.2
same,promoter activity interaction Z-score,[4]; [15],-0.0581 ± 0.17
same,promoter activity interaction Z-score,[4]; [16],0.148 ± 0.5
same,promoter activity interaction Z-score,[4]; [17],0.569 ± 0.13
same,promoter activity interaction Z-score,[4]; [18],0.0833 ± 0.58
same,promoter activity interaction Z-score,[4]; [19],0.0933 ± 0.09
same,promoter activity interaction Z-score,[4]; [20],0.0401 ± 0.093
same,promoter activity interaction Z-score,[4]; [21],-0.335 ± 0.55
same,promoter activity interaction Z-score,[4]; [22],0.0103 ± 0.36
same,promoter activity interaction Z-score,[5]; [7],0.0112 ± 0.045
same,promoter activity interaction Z-score,[5]; [8],-0.0857 ± 0.076
same,promoter activity interaction Z-score,[5]; [9],-0.0709 ± 0.072
same,promoter activity interaction Z-score,[5]; [10],0.0403 ± 0.38
same,promoter activity interaction Z-score,[5]; [11],-0.034 ± 0.11
same,promoter activity interaction Z-score,[5]; [12],0.0579 ± 0.018
same,promoter activity interaction Z-score,[5]; [13],-0.0043 ± 0.038
same,promoter activity interaction Z-score,[5]; [14],0.238 ± 0.052
same,promoter activity interaction Z-score,[5]; [15],-0.0963 ± 0.0079
same,promoter activity interaction Z-score,[5]; [16],-0.00367 ± 0.068
same,promoter activity interaction Z-score,[5]; [17],-0.169 ± 0.082
same,promoter activity interaction Z-score,[5]; [18],-0.175 ± 0.24
same,promoter activity interaction Z-score,[5]; [19],-0.134 ± 0.044
same,promoter activity interaction Z-score,[5]; [20],-0.1992 ± 0.0019
same,promoter activity interaction Z-score,[5]; [21],-0.22 ± 0.15
same,promoter activity interaction Z-score,[5]; [22],-0.0773 ± 0.035
same,promoter activity interaction Z-score,[6]; [7],0.801 ± 1.5
same,promoter activity interaction Z-score,[6]; [8],0.744 ± 0.49
same,promoter activity interaction Z-score,[6]; [9],-0.506 ± 0.39
same,promoter activity interaction Z-score,[6]; [10],-0.474 ± 0.23
same,promoter activity interaction Z-score,[6]; [11],-0.36 ± 0.35
same,promoter activity interaction Z-score,[6]; [12],0.821 ± 1.3
same,promoter activity interaction Z-score,[6]; [13],0.287 ± 0.068
same,promoter activity interaction Z-score,[6]; [14],2.02 ± 0.35
same,promoter activity interaction Z-score,[6]; [15],-0.246 ± 0.9
same,promoter activity interaction Z-score,[6]; [16],0.0426 ± 0.17
same,promoter activity interaction Z-score,[6]; [17],-0.244 ± 0.44
same,promoter activity interaction Z-score,[6]; [18],1.06 ± 0.6
same,promoter activity interaction Z-score,[6]; [19],-0.0345 ± 0.59
same,promoter activity interaction Z-score,[6]; [20],-0.841 ± 0.13
same,promoter activity interaction Z-score,[6]; [21],-1.12 ± 0.97
same,promoter activity interaction Z-score,[6]; [22],-0.0289 ± 0.16
